High-throughput results: PubChem, several laboratories
FBA Mtb inh = inhibitors of M. tuberculosis fructose-bisphosphate aldolase. 360,000 tested, 2.3% active. inhibition, % at 1 µM. AID 588726. purified M. tuberculosis FBA, fluorescence read-out. P9WQA3; in the data active means inhibition above about 27%
Target sequence (P9WQA3 whole entry, looked up): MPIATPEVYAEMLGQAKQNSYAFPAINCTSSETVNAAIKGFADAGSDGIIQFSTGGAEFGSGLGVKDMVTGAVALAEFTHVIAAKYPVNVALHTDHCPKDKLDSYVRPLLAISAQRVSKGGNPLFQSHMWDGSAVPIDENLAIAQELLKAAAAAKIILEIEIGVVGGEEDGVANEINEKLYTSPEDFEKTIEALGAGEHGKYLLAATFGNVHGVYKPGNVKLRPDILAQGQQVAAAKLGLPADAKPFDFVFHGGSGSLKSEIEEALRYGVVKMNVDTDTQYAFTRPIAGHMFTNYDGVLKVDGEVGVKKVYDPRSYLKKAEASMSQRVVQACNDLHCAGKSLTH
Mtb bLac sens = beta-lactam sensitization of Mtb H37Rv | inhibition, % at 25 µM | 330,000 tested, 0.27% active | M. tuberculosis H37Rv growth with meropenem, percent inhibition; call rule not given here;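 further: growth measured after seven days incubation then overnight dye step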
Mtb hypoxia rep = reduces hypoxia-regulated biosensor signal in M. tuberculosis | fluorescence inhibition, % (test concentration not listed) | AID 1159583 | 300,000 tested, 0.1% active | M. tuberculosis hypoxia-regulated fluorescent reporter, fluorescence; in the data active means fluorescence inhibition mostly above about 23%, no sharp cut-off; inactive means mostly below about 17%
GDH-TPI counter = counter-screen for M. tuberculosis FBA inhibitors: GDH-TPI coupled enzymes. GDH-TPI coupled enzyme counterscreen, NADH absorbance. inhibition, % at 4.8 µM. 360,000 tested, 1.2% active; in the data active means inhibition above about 30%
DUSP3 inh = inhibitors of human VHR1 phosphatase (DUSP3) | 290,000 tested, 0.52% active | inhibition, % at 13.3 µM | recombinant VHR phosphatase, pNPP absorbance | AID 1654 | P51452; in the data active means inhibition above about 50%
Target sequence (P51452 whole entry, looked up): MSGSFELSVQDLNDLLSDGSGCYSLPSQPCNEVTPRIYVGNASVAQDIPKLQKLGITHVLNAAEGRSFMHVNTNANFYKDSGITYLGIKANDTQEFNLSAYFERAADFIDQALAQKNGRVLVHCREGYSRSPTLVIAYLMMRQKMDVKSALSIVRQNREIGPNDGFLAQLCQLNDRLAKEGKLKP
Hits are given with their value; i = inactive; nt = no result shown; + = active, no number. Only some compounds are listed: those with a hit (about 3.6% of all), similar ones and a draw of the others.

SMILES | FBA Mtb inh | Mtb bLac sens | Mtb hypoxia rep | GDH-TPI counter | DUSP3 inh
CCOC(=O)C(=Cc1c[nH]c2ccc(S(=O)(=O)N(C)C)cc12)C(=O)OCC | i | i | i | 41 | i
COc1cc(OC)c(C2Nc3ccccc3NC3=C2C(=O)CC(C)(C)C3)cc1OC (stereo unspecified) | i | i | i | i | i
C(=N\Nc1ncnc2sc3c(c12)CCC3)/c1cccs1 | i | i | nt | 33 | i
COc1ccc(C2C3C(=O)N(C(C)(C)C)C(=O)C3[C@]3(Cc4ccc(Cl)cc4)C(=O)N(c4cccc(Br)c4)C(=O)N23)cc1 (stereo partly specified) | nt | nt | i | nt | nt
O=C1NC(=NCc2ccccc2)S/C1=C\c1ccccc1 | i | i | nt | 43 | i
Cc1ccn2c(NC(=O)c3cccs3)c(-c3ccccc3)nc2c1 | i | i | i | i | i
C/C(C=NNC(=O)Cn1cnc2c1c(=O)n(C)c(=O)n2C)=C\c1ccco1 | nt | nt | i | nt | nt
COc1ccc(N2CCN(C(=O)C3CCN(S(=O)(=O)c4c(C)noc4/C=C/N(C)C)CC3)CC2)cc1 | i | i | i | 44 | i
Cc1ccc(CNC(=O)c2ccccc2NS(=O)(=O)c2ccc(Cl)nc2)cc1 | i | i | i | i | i
CC(=O)Nc1ccc(S(=O)(=O)Nc2nc3ccccc3nc2N2CCCCCC2)cc1 | i | i | i | 33 | i
CCn1c(SCC(=O)NN=Cc2ccccc2OCC(=O)O)nnc1-c1ccc(Cl)cc1 | nt | nt | i | nt | nt
COc1cc2c(cc1/C=C/C(=O)O)OC(C)C2 (stereo unspecified) | + | i | i | i | i
COc1ccc(-c2cc(=O)c3c(OC)c(OC)c(OC)c(OC)c3o2)cc1OC | i | i | i | 32 | i
O=C(O)CCN1C(=O)c2ccc(NC(=O)CSCc3ccccc3)cc2C1=O | i | i | i | i | i
COc1cc2c(c(OC)c1OC)C(=O)C(=Cc1ccccc1)O2 | i | nt | i | 36 | nt
CCN(CC)c1ccc(C=NNC(=O)CCC(=O)NCc2ccccc2)c(O)c1 | nt | nt | i | nt | nt
COCCNC(=O)c1cnn2c(C(F)F)cc(-c3ccc(C)cc3)nc12 | i | i | i | i | i
N#Cc1ccc(C(=O)Nc2nnc(-c3cccs3)o2)cc1 | i | i | i | 33 | i
O=C(/C=C/c1cccs1)Nc1nncs1 | i | i | i | 70 | i
CC1CN(C(C)CO)C(=O)c2cc(NS(=O)(=O)c3cn(C)cn3)ccc2OC1CN(C)Cc1ccc(C(=O)O)cc1 (stereo unspecified) | nt | nt | i | nt | nt
CCCCCCSc1ccc(C2N[C@@](Cc3ccccc3)(C(=O)OC)C3C(=O)N(C)C(=O)C23)cc1 (stereo partly specified) | nt | nt | i | nt | nt
O=C(NN=Cc1ccc(N2CCOCC2)cc1)c1ccncc1 | nt | nt | i | nt | nt
CC1CCC/C(=N\NC(=O)COc2ccc(Cl)cc2Cl)C1 (stereo unspecified) | i | i | nt | i | i
COc1cc(C(=O)NCC(=O)OCC(=O)Nc2ncc(Cl)cc2Cl)cc(OC)c1OC | i | i | i | i | i
CCn1c(=N)c(C(=O)NC)cc2c(=O)n3cccc(C)c3nc21 | + | nt | nt | i | i
SMILES | FBA Mtb inh | Mtb bLac sens | Mtb hypoxia rep | GDH-TPI counter | DUSP3 inh
CC(C)(C)c1ccc(C(=O)/C=C2\NC(=O)CS2)cc1 | i | i | nt | 48 | i
COc1ccccc1/C=C/C=N/NC(=O)Cc1cccs1 | i | i | nt | 32 | i
Nc1nnc(CC(=O)N/N=C/c2ccc(-c3ccccc3Cl)o2)s1 | i | i | nt | 39 | i
Nc1nc(N)c(N=O)c(OCC2CCCCC2)n1 | i | i | i | 34 | i
Cc1c(N2C(=O)/C(=C/c3ccc(N(C)C)cc3)N(C)C2=S)c(=O)n(-c2ccccc2)n1C | i | nt | 40 | i | nt
CCN1C(=O)C2C(c3ccc(C)cc3)N3C(=O)N(c4cccc(Cl)c4)C(=O)[C@@]3(CC(C)C)C2C1=O (stereo partly specified) | nt | nt | i | nt | nt
CN(C)c1ccc(/C=N/NC(=O)c2ccc3nc[nH]c3c2)cc1 | i | i | nt | 56 | i
NC(=O)C1CCN(C(=O)c2ccc3nc(-c4ccccc4)c(-c4ccccc4)nc3c2)CC1 | 66 | i | i | i | i
CC(C)N(Cc1c(O)ccc2c(=O)c(-c3ccc(Cl)cc3)coc12)C(C)C | i | i | i | i | i
COc1ccc(N(CC(=O)NN=Cc2ccc(F)cc2)S(=O)(=O)c2ccccc2)cc1 | nt | nt | i | nt | nt
O=C(CSc1ccccc1)Nc1ccc(-c2nc3ccccc3[nH]2)cc1 | i | i | nt | i | i
COc1ccc(/C=N/Nc2ncc(C(F)(F)F)cc2Cl)cc1OC | i | i | nt | 41 | i
Cc1nnc(NC(=O)CSc2nnc3c(n2)[nH]c2ccc(Br)cc23)s1 | i | i | i | i | 60
CCc1cc(=O)oc2c3c(cc(OCC(=O)N[C@H](C(=O)O)[C@H](C)CC)c12)OC(C)(C)CC3 | + | i | i | i | i
CC(=NN1CCN(C)CC1)c1ccc(OC(F)F)cc1 | nt | nt | i | nt | nt
CN(C)C=NC(=S)Nc1ccc(Cl)c(Cl)c1 | nt | nt | i | nt | nt
COc1cc(C=NNC(=O)c2ccccc2)ccc1O | nt | nt | i | nt | nt
O=C1CS/C(=N/N=C/c2ccco2)N1Cc1ccc(F)cc1 | i | i | nt | 38 | i
Cc1ccc(S(=O)(=O)N(C)N=C/C=C/c2ccccc2)cc1 | nt | nt | i | nt | nt
Cc1ccc(OCCn2c(C)c(/C=N/n3cnnc3)c3ccccc32)cc1 | i | i | nt | 30.6 | i
Oc1ccc(/C=N/Nc2cc(N3CCOCC3)nc(N3CCOCC3)n2)cc1 | i | i | nt | 58 | nt
COc1ccc(OC)c(NC(=O)c2cnc3n(c2=O)CCS3)c1 | i | i | i | i | i
N#CCC(=O)NN=Cc1cccc(OC/C=C/c2ccccc2)c1 | nt | nt | i | nt | nt
CC(=NNC(=O)c1ccc(C)cc1C)c1ccc2c(c1)OCO2 | nt | nt | i | nt | nt
CC(=O)Nc1ccc(N/C=C/C(=O)C(C)(C)C)cc1 | i | i | i | 42 | i
SMILES | FBA Mtb inh | Mtb bLac sens | Mtb hypoxia rep | GDH-TPI counter | DUSP3 inh
NC(=O)NN=Cc1c(F)c(F)c(F)c(F)c1F | nt | nt | i | nt | nt
CCOc1ccccc1Oc1coc2cc(OC)ccc2c1=O | i | i | nt | i | i
O=C(CN1C(=O)COc2ccccc21)NCC1CCCO1 (stereo unspecified) | i | i | i | i | i
Cc1cc(O)c(C=Nc2ccc(N3CCOCC3)cc2)c(C)c1Cl | i | i | i | i | i
Cc1c(N2C(=O)/C(=C/c3ccccc3)SC2=S)c(=O)n(-c2ccccc2)n1C | i | i | i | 38 | i
COc1cc(/C=N/NC(=O)c2ccc3nc[nH]c3c2)ccc1O | i | i | nt | 59 | i
Cc1ccnc(N2C(=O)c3cccc4c([N+](=O)[O-])ccc(c34)C2=O)c1 | i | i | i | 33 | i
CC1CCN(Cc2cc(=O)oc3cc(O)c(Cl)cc23)CC1 | + | i | i | i | i
Cc1cc(-c2ccccc2)nc(NN=Cc2ccc(O)cc2O)n1 | nt | nt | i | nt | nt
COc1cc(C=NNC(=O)C(=O)NCC2CCCO2)cc(Cl)c1O (stereo unspecified) | nt | nt | i | nt | nt
CN1CCN(c2nc3ccccc3nc2NS(=O)(=O)c2ccc(Br)cc2)CC1 | i | i | i | i | nt
CCN(CC)CCCC(C)NC(=O)c1c(NC(=O)c2ccccc2)sc2c1CCCC2 (stereo unspecified) | i | i | i | i | 53.9
COc1ccc2nc(Nc3ccccc3OC)sc2c1 | i | i | i | i | i
COc1ccc(-c2cc(=O)c3c(OC)c(OC)c(OC)cc3o2)cc1 | i | i | nt | 32 | i
O=[N+]([O-])c1ccc(NN=Cc2cc(Br)ccc2O)nc1 | i | nt | 37 | i | nt
O=C1N/C(=N/O)S/C1=C/c1cccnc1 | i | i | i | i | i
